# Compound activity deposited in PubChem by National Center for Advancing Translational Sciences (NCATS).
# The list is not random: actives were taken first. Their share in the collection is about 3.4%.
# FLuc inh: inhibitors of firefly luciferase; P08659; purified firefly luciferase, luminescence, 8 min; Potency, µM (titrated, usually from 57.1 µM), without a hit: at the top dose activity change, negative = inhibition, actives largely listed as inhibitors; 72,000 tested, 2.2% active; further: on the % scale 0 is the no-effect control and ±100 the full control effect; nearly all actives have a fitted effect of over 40% in size
#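 Compounds were tested as concentration series (qHTS) against purified P. pyralis luciferase with luciferin and 10 uM ATP in 50 mM imidazole pH 7.2, 50 mM KCl, 7 mM MgCl2, 0.01% Tween 20, 0.05% BSA. Luminescence was read after 8 min at ambient temperature.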
# Imprint erasure: inducers of genomic imprint erasure in mouse ES cells; 110,000 tested, 0.02% active; Potency, µM (series often up to 60.7 µM), without a hit: at the highest dose activity change, positive = activation, usual class: activators; mouse ES Peg3-LacZ reporter, beta-gal luminescence, 40 h
#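 Imprint erasure is scored as LacZ activity from the silenced maternal Peg3 allele in feeder-free female ES cells cultured 40 h with LIF. Luminescence is normalized to in-plate negative controls and fitted to the Hill equation.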
# p53ts 32C kill: cytotoxicity in p53ts cells at permissive temperature; H1299-p53A138V at 32C, ATP luminescence viability, 24 h; Potency, µM (top dose mostly 46.1 µM), without a hit: at the highest dose activity change, negative = cytotoxicity, actives largely listed as cytotoxic; 130,000 tested, 0.93% active; AID 924;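 further: 0% = DMSO and -100% = full killing by reference compound; nearly all actives have a fitted effect of over 55% in size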
#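 Viability by ATPlite luminescence after 24 h compound treatment (up to 46 uM) at the permissive 32C. Cells are H1299 carrying p53 A138V. Scale runs from DMSO basal to 100 uM tamoxifen as full kill; AC50 from Hill fits.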
# p53ts 39C kill: kills p53ts cells at the nonpermissive temperature; H1299-p53A138V viability at 39C, ATP luminescence, 24 h; AID 902; Potency, µM (series often up to 46.1 µM), inactives show at the highest dose activity change, negative = cell killing, usual class: cytotoxic; 130,000 tested, 1.5% active; further: on the % scale 0 is the no-effect control and ±100 the full control effect; nearly all actives have a fitted effect of over 55% in size
# Tau fil binding: binds recombinant human tau filaments | Potency, µM (top dose mostly 57.1 µM), without a hit: at the top dose activity change, negative = inhibition | recombinant tau filaments, thioflavin S fluorescence, 15 h; filaments grown with octadecylsulfate alongside compound | 71,000 tested, 2% active | P10636;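 further: on the % scale 0 is the no-effect control and ±100 the full control effect; actives lower thioflavin S fluorescence by blocking filaments or displacing dye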
# Target sequence (P10636 whole entry, looked up): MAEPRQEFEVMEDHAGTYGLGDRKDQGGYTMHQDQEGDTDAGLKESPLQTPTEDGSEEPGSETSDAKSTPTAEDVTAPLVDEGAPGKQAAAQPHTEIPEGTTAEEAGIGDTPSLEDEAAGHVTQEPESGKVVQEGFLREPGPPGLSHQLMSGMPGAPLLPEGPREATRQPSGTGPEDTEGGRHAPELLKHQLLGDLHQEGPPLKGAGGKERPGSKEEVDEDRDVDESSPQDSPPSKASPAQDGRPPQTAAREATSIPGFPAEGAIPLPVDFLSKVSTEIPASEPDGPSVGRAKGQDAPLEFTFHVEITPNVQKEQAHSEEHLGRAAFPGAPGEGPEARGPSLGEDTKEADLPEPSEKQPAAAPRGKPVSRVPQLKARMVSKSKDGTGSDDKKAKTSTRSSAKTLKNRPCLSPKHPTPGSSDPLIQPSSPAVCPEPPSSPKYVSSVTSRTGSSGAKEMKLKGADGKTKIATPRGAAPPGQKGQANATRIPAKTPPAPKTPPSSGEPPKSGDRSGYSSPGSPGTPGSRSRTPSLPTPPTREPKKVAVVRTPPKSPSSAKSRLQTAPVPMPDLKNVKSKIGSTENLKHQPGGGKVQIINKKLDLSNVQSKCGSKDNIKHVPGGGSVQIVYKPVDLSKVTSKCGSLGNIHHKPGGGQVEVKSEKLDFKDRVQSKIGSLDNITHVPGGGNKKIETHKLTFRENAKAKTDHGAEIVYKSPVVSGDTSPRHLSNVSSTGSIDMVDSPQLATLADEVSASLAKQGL
#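 Read-out: ThS fluorescence, 450 nm excitation/510 nm emission; lower signal marks blocked filament formation or displaced dye. Tau at 1 uM with 30 uM ODS, 10 uM ThS, 5 mM DTT, 100 mM NaCl, 10 mM HEPES pH 7.4; 15 h, 37 C.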
# * hit, by the source's call; i = inactive; ? = inconclusive; / = not tested or not shown; ! = a repeat was not active; [ ] = another dose, or the depositor's remark. The call rests on the fitted dose curve; in most records, active means well fitted curve in the direction sought with a large enough effect; inconclusive means small, poorly fitted or top-dose-only effect, or another doubt; inactive means no such curve, though single readings can be large; an effect the other way counts as inactive or inconclusive. Potency means the concentration at half of the fitted maximal effect.
SMILES,FLuc inh,Imprint erasure,p53ts 32C kill,p53ts 39C kill,Tau fil binding
Cc1cccc(N2CCN(c3ncnc4c3cnn4-c3ccc(Cl)cc3)CC2C)c1 (configuration not stated),/,2.5%[10.9 µM],?,15.8µM*,/
Cc1ccc(C(=O)CSC2=NC(N)=C(C#N)C3(CCCCC3)C2C(N)=O)cc1 (configuration not stated),-10.5%,-37.7%,19.2%,20.6%,3.16µM*
Cc1nn(S(=O)(=O)c2ccc(C(C)(C)C)cc2)c(C)c1S(=O)(=O)N1CCCCCC1,/,-1.2%[10.9 µM],-12.2%,-12.6%,/
CCOC(=O)c1[nH]c(C)c(C(=O)Nc2ccc3c(c2)OCCO3)c1C,-10.3%,1.1%,1.7%,-7.0%,-17.8%
O=C(Cn1c(=O)n(Cc2ccc(F)cc2)c(=O)c2sc3ccccc3c21)NCc1ccccc1,/,-5.6%[10.9 µM],0.1%,-14.4%,/
CCOc1cccc(C2c3c(oc4cc(C)c(C)cc4c3=O)C(=O)N2CCCN(C)C)c1 (configuration not stated),1.2%,-13.0%,0.4%,3.2%,12.6µM*
CC(=O)N1CCC2(CC1)CCN(c1ccc(-c3ccccc3)cc1)CC2,-3.2%[11.4 µM],/,-15.0%,-17.9%,12.6µM*
CC(=O)Oc1ccc(/C=C\C(=O)C[C@@H]2O[C@@H](Oc3cc(OC(C)=O)c4c(c3)O[C@@H](c3ccc(OC(C)=O)cc3)CC4=O)[C@H](OC(C)=O)[C@H](OC(C)=O)[C@@H]2OC(C)=O)cc1,3.9%[11.4 µM],/,/,/,?
O=c1cc(-c2ccccc2Cl)oc2cccc(O)c12,/,-10.4%[97.3 µM],/,/,/
Cc1nnc(S(=O)(=O)c2ccc(N=Nc3c(N)nc(N)nc3N)cc2)s1,0.3%[11.4 µM],3.9%[10.9 µM],6.1%[9.22 µM],10.9%[9.22 µM],5.6%[11.4 µM]
CS(=O)(=O)N1CCC(N2CCN(Cc3ccc(F)cc3)C(=O)C2=O)CC1,/,-6.6%[10.9 µM],3.0%,22.7%,/
O=C1C2=C(Nc3ccccc3SC2c2ccco2)c2ccccc21 (configuration not stated),-3.8%,-11.6%,18.0%,37.7%,3.98µM*
CCOC(=O)c1cc(-c2ccc(C)cc2)n(CCC(=O)Nc2ccc(OC)c(OC)c2)c1C,/,-6.0%[10.9 µM],22.6%,-5.1%,/
Cc1ccc(-n2ncc3c(N4CCN(C)CC4)ncnc32)cc1Cl,/,-21.9%[10.9 µM],-6.6%,?,/
O=C(Nc1ccc(-c2nc3cccnc3s2)cc1)c1ccc(Br)o1,-7.3%,-42.3%,-11.3%,-3.6%,i
Cc1ccc2nc(N(Cc3cccnc3)C(=O)c3cccs3)sc2c1,/,-10.8%[10.9 µM],-4.0%,-27.5%,/
COc1ccc(NC(=O)CSc2nnc3scc(-c4ccc(Cl)cc4)n23)cc1,/,-12.8%[10.9 µM],?,12.6µM*,/
COc1cccc(Nc2nc(-c3sc(N)nc3C)cs2)c1,-20.7%,-25.0%,11.4%,-5.9%,12.6µM*
COc1ccc(Cn2ccc3nc(C)c(C(=O)NCc4ccc(SC)cc4)cc3c2=O)cc1,/,-14.3%[10.9 µM],-3.9%,?,/
C[C@@H](CN1c2ccccc2Sc2ccccc21)N(C)C,0.7%[25.5 µM],-10.0%[16.8 µM],-8.1%[20.6 µM],-9.8%[20.6 µM],12.6µM*!
COc1cccc(-c2nnc(-c3ccc(C)o3)o2)c1,/,/,12.6µM*,11.2µM*,/
COc1cc2c(cc1NC(=O)COC(=O)Cn1cnc3ccccc31)oc1ccccc12,15.8µM*,2.7%,5.2%,-1.9%,2.4%
CC1CCCN(C(=O)c2cc3ccc4cccnc4c3[nH]2)C1 (configuration not stated),/,-57.1%[10.9 µM],0.794µM*,1.58µM*,/
CCC(C)NC(=O)CSc1nc2cc3c(cc2c(=O)n1Cc1ccc(C(=O)NCCc2ccc(OC)c(OC)c2)cc1)OCO3 (configuration not stated),/,-11.4%[10.9 µM],14.0%,-11.6%,/
Cc1cc(-c2csc(NC(=O)c3ccc(=O)n(C)n3)n2)c(C)n1CC1CCCO1 (configuration not stated),-0.9%,0.7%,5.1%,-3.9%,7.94µM*
SMILES,FLuc inh,Imprint erasure,p53ts 32C kill,p53ts 39C kill,Tau fil binding
CCC1CCCCN1CCCNC(=O)c1ccc2c(c1)N(Cc1ccc(Cl)cc1)C(=O)c1ccccc1S2(=O)=O (configuration not stated),/,-11.4%[10.9 µM],-28.4%,?,/
COc1ccc(NC(=O)CSc2nnc(NC(=O)Nc3ccc(OC)cc3)s2)cc1,/,-4.7%[10.9 µM],-4.1%,?,/
FC(F)(F)c1ccccc1-c1nccc(-n2ccnc2)n1,-0.5%[2.29 µM],-12.9%,1.6%,-2.5%,-5.2%
CCOc1ccc(C(=O)Nc2ccc3c(c2)OCCO3)cc1OC,2.5%,-0.4%,3.3%,0.8%,3.1%
Cc1ccc(-n2ncc3c(N4CCN(Cc5ccccc5)CC4)ncnc32)cc1C,/,-13.0%[10.9 µM],20µM*,31.6µM*,/
COc1ccc(C(=O)Nc2noc3ccccc23)cc1,/,-52.9%[10.9 µM],3.16µM*,6.31µM*,/
O=C(NCCc1nc2ccccc2[nH]1)c1ccc(F)cc1,0.2%,-0.7%,9.8%,4.3%,-25.4%
CCC/C=C(\CCC)C(NS(=O)(=O)c1cccs1)c1ccc(C(=O)OC)cc1 (configuration not stated),/,-21.0%,35.1%,-3.2%,-4.5%
Cc1ccnc(N(C(=O)c2cccs2)C(=O)c2cccs2)c1,-15.9%,-89.4%,?,12.6µM*,-1.9%
CCCCn1c(=O)nc2n(-c3ccc(F)cc3)c3ccccc3cc-2c1=O,/,-1.2%[10.9 µM],2.4%,1.6%,/
O=C(CNC(=O)c1ccc(F)cc1)OCc1cc(=O)n2nc(C3CCCCC3)sc2n1,/,-11.6%[10.9 µM],0.1%,-24.0%,/
O=C(Nc1ccc(-c2nc3cccnc3s2)cc1)c1ccco1,3.16µM*,8.4%,?,?,63.6%
COc1ccc2c(c1)N(CC[C@H]1CCCCN1C)c1ccccc1S2,1.9%[11.4 µM],-15.9%[10.9 µM],3.4%[9.22 µM],-6.8%[9.22 µM],2.51µM*
Cc1ccc(CNC(=O)Nc2ccccc2)cc1,12.6µM*,-39.2%,?,?,1.6%
Cc1cccc(-n2ncc3c(N4CCCCCC4)ncnc32)c1,/,-19.0%[10.9 µM],?,3.98µM*,/
CCOc1ccc(CNC(=O)CCS(=O)(=O)c2cc3c4c(c2)CCN4C(=O)CC3)cc1OC,/,6.8%[10.9 µM],-11.1%,1.7%,/
NC(=O)c1cc(N)ccc1N1CCCC1,-6.7%,-15.1%,-3.8%,-8.9%,15.8µM*
COc1cc(-c2noc(CN3CCN(c4ccccc4)CC3)n2)cc(OC)c1OC,/,7.0%[10.9 µM],-4.1%,25.1µM*,/
COc1ccc(NC(=O)Cn2c(=O)n(Cc3ccccc3)c(=O)c3sc4ccccc4c32)cc1,/,-2.9%[10.9 µM],0.6%,-3.9%,/
CC(=O)Nc1cccc(-c2nc(-c3ccccc3)no2)c1,/,-26.6%[10.9 µM],?,?,/
O=C1Nc2ccc(S(=O)(=O)N3CCCCCC3)c3cccc1c23,-1.9%,-16.4%,-0.7%,16.5%,25.1µM*
Cc1cccc2c1-c1sc(C(=O)Nc3ccccc3C(N)=O)cc1CO2,/,-36.0%[10.9 µM],?,12.6µM*,/
O=C(Cn1c(=O)n(Cc2ccccc2)c(=O)c2sc3ccccc3c21)Nc1ccccc1,/,-16.8%[10.9 µM],?,12.6µM*,/
Brc1ccc(-c2nc(-c3ccccc3)no2)o1,12.6µM*,-34.1%,-5.7%,-7.6%,1.6%
CSc1ccc2c(c1)N(CCCN(C)C)c1ccccc1S2,3.2%[11.4 µM],-14.5%[10.9 µM],0.9%[9.22 µM],-8.2%[9.22 µM],3.16µM*
CCOC(=O)c1sc(Nc2nc3c(OC)cccc3s2)nc1C,15.8µM*,-33.6%,-23.9%,-12.7%,37.8%
COc1ccc(NC(=O)Nc2ccc3c(c2)N(C)C(=O)CS3)cc1OC,?,-3.4%,-4.3%,-4.4%,20µM*
O=C(COC(=O)c1cnccn1)c1ccc(Br)cc1,-22.4%,-2.0%,-4.7%,-6.3%,5.1%
